Common to all, as to experiment: yeast three-hybrid, YBZ-1, SC-Leu-His + 0.5 mM 3-AT, 4 days
Conditions in all cases: tags: N-Gal4 AD-HA kept; label: inside an RPR1-promoter hybrid RNA with tandem MS2 sites; ssRNA

Assay [1] addresses PUM1 PUF domain R3-YYG (Homo sapiens, UniProt Q14671 828-1176, C935Y;R936Y;Q939G). The procedure, abridged:
(§1)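 The interaction score is the log change in how often each variant appears, from input to selection. Frequencies came from PCR-amplified, Illumina-sequenced repeat regions of Pumilio-1 PUF domain libraries grown in strain YBZ-1 (LexA–MS2 coat fusion, HIS3 reporter) alongside matching RNA elements. Input plates were SC-Leu and selection plates were SC-Leu-His + 0.5 mM 3-AT, each for four days, and the log2 calculation used a pseudocount of 1 where a variant was absent.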

Assay [2] deals with PUM1 PUF domain R5-RRG (Homo sapiens, UniProt Q14671 828-1176, C1007R;Q1011G). A digest of the protocol:
as §1

For assay [3], the target named is T1, PUM1 PUF domain R6-VWT (Homo sapiens, UniProt Q14671 828-1176, N1043V;Y1044W;Q1047T).
T1 sequence: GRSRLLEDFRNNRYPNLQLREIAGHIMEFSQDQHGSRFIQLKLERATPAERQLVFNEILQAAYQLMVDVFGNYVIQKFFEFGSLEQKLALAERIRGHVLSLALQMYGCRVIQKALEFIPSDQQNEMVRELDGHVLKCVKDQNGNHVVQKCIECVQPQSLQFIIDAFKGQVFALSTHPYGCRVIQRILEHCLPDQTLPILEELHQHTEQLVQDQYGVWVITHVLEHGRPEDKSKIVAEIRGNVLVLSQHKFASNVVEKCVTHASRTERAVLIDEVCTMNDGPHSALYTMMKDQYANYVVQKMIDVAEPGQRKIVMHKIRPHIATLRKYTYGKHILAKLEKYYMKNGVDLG
A digest of the protocol: as §1

Assay [4] concerns the target PUM1 PUF domain R5-SHL (Homo sapiens, UniProt Q14671 828-1176, C1007S;R1008H;Q1011L). The procedure, abridged: as §1
For assay [5], the target named is PUM1 PUF domain R5-RKP (Homo sapiens, UniProt Q14671 828-1176, C1007R;R1008K;Q1011P). The procedure, abridged: as §1
The target of assay [6] is PUM1 PUF domain R5-RCK (Homo sapiens, UniProt Q14671 828-1176, C1007R;R1008C;Q1011K). A digest of the protocol: as §1
Assay [7] addresses PUM1 PUF domain R1-RLQ (Homo sapiens, UniProt Q14671 828-1176, S863R;R864L). The procedure, abridged: as §1
In assay [8] the target is T2, PUM1 PUF domain R6-IFT (Homo sapiens, UniProt Q14671 828-1176, N1043I;Y1044F;Q1047T).
T2 sequence: T1 sequence with V216I, W217F
A digest of the protocol: as §1

The target of assay [9] is T3, PUM1 PUF domain R6-EWL (Homo sapiens, UniProt Q14671 828-1176, N1043E;Y1044W;Q1047L).
T3 sequence: T1 sequence with V216E, T220L
A digest of the protocol:
as §1

For assay [10], the target named is PUM1 PUF domain R2-LFI (Homo sapiens, UniProt Q14671 828-1176, N899L;Y900F;Q903I). The procedure, abridged: as §1

In article PMC8384837, “Expanding the binding specificity for RNA recognition by a PUF domain” one finds binding signal data, which are given here for ten sequences.

Where a chain is given by its changes, count along the chain named.

Take “GGCUAGAACUAGUGGAUCCCCCGGCGCCCGGCGGCUCGAGCCCGGGUAAGUGUAAGUAGUCUGCAUGCCGCCGGGCGCCAUGCCUGCAGGUCGACUCUAGAAAACAUG”: in assay [1], the binding signal was 6.37 log2 enrichment (interaction score).

Take “GGCUAGAACUAGUGGAUCCCCCGGCGCCCGGCGGCUCGAGCCCGGGUAAGUGUAAAUAGUCUGCAUGCCGCCGGGCGCCAUGCCUGCAGGUCGACUCUAGAAAACAUG”: the binding signal was 2.29 log2 enrichment (interaction score) in assay [2], 1.67 log2 enrichment (interaction score) in assay [3], 2.34 log2 enrichment (interaction score) in assay [4] and 4.58 log2 enrichment (interaction score) in assay [1].

Take “GGCUAGAACUAGUGGAUCCCCCGGCGCCCGGCGGCUCGAGCCCGGGUAAGUGUGAAUAGUCUGCAUGCCGCCGGGCGCCAUGCCUGCAGGUCGACUCUAGAAAACAUG”: the binding signal in [2] is 1.66 log2 enrichment (interaction score).

With “GGCUAGAACUAGUGGAUCCCCCGGCGCCCGGCGGCUCGAGCCCGGGUAAGUGUCAAUAGUCUGCAUGCCGCCGGGCGCCAUGCCUGCAGGUCGACUCUAGAAAACAUG”, the binding signal in assay [5] is 3.3 log2 enrichment (interaction score); in assay [2], 4.19 log2 enrichment (interaction score); in assay [6], 4.05 log2 enrichment (interaction score); in assay [4], 0.12 log2 enrichment (interaction score).

Consider “GGCUAGAACUAGUGGAUCCCCCGGCGCCCGGCGGCUCGAGCCCGGGUAAGUGUUAAUAGUCUGCAUGCCGCCGGGCGCCAUGCCUGCAGGUCGACUCUAGAAAACAUG”, for which the binding signal was 4.55 log2 enrichment (interaction score) in assay [2] and 2.85 log2 enrichment (interaction score) in [4].

Turning to “GGCUAGAACUAGUGGAUCCCCCGGCGCCCGGCGGCUCGAGCCCGGGUAAGUGUAAAUGGUCUGCAUGCCGCCGGGCGCCAUGCCUGCAGGUCGACUCUAGAAAACAUG”, in assay [7], the binding signal is 2.26 log2 enrichment (interaction score).

“GGCUAGAACUAGUGGAUCCCCCGGCGCCCGGCGGCUCGAGCCCGGGUAAGUGUAAAUCGUCUGCAUGCCGCCGGGCGCCAUGCCUGCAGGUCGACUCUAGAAAACAUG”: in [7], the binding signal is 5.58 log2 enrichment (interaction score).

As to “GGCUAGAACUAGUGGAUCCCCCGGCGCCCGGCGGCUCGAGCCCGGGUAAGUGUAAAUUGUCUGCAUGCCGCCGGGCGCCAUGCCUGCAGGUCGACUCUAGAAAACAUG”, in assay [7], the binding signal is 4.94 log2 enrichment (interaction score).

Consider “GGCUAGAACUAGUGGAUCCCCCGGCGCCCGGCGGCUCGAGCCCGGGUAAGUGAAAAUAGUCUGCAUGCCGCCGGGCGCCAUGCCUGCAGGUCGACUCUAGAAAACAUG”, for which the binding signal in assay [3] is 6.13 log2 enrichment (interaction score); in assay [8], 4.79 log2 enrichment (interaction score); in assay [9], 7.27 log2 enrichment (interaction score).

On to “GGCUAGAACUAGUGGAUCCCCCGGCGCCCGGCGGCUCGAGCCCGGGUAAGUGUAAAAAGUCUGCAUGCCGCCGGGCGCCAUGCCUGCAGGUCGACUCUAGAAAACAUG”, for which the binding signal in assay [10] is 4.64 log2 enrichment (interaction score).
